RGS12 GoLoco inh: qHTS Assay for Inhibitors of RGS12 GoLoco Motif Activity (Red Fluorophore) | Guanine nucleotide-binding protein G(i) subunit alpha-1 (Homo sapiens), P63096 | 0.44% of 230,000 active | AID 880, 2007 | Gai1:RGS12 GoLoco peptide FP, rhodamine, 10 min | Potency, µM (highest dose often 61.6 µM), hits mostly inhibitors; active = well fitted inhibition curve with a large enough effect, not every such curve was filed as active; inactive = no such curve, though single readings can be large or run the other way; also: nearly all actives have a fitted effect of over 30% in size
NPSR antag: qHTS Assay for Antagonists of the Neuropeptide S Receptor: cAMP Signal Transduction. CHO-NPSR cells, cAMP TR-FRET, antagonist mode. AID 1461, 2008. Potency, µM (titrated, usually from 38.3 µM), actives largely listed as inhibitors. 1% of 220,000 active; also: nearly all actives have a fitted effect of over 50% in size
Target sequence (Q6W5P4 whole entry, looked up): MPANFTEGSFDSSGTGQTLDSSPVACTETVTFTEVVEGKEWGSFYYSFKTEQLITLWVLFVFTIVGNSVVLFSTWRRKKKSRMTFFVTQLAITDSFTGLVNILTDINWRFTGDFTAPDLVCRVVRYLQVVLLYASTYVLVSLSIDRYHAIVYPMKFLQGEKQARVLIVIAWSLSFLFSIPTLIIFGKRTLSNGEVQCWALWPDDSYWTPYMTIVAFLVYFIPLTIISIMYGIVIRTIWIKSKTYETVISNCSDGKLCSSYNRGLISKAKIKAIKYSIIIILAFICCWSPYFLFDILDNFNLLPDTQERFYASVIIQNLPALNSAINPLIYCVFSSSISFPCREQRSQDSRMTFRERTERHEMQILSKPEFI
ALDH1A1 inh: qHTS Assay for Inhibitors of Aldehyde Dehydrogenase 1 (ALDH1A1); Purified ALDH1A1, NADH fluorescence, propionaldehyde substrate; Potency, µM (series often up to 75.3 µM), usual class: inhibitors; 7.3% of 220,000 active; AID 1030, 2008; active = well fitted inhibition curve with a large enough effect, not every such curve was filed as active; inconclusive = small, poorly fitted or top-dose-only effect, or another doubt; inactive = no such curve, though single readings can be large or run the other way
FBPA coupling cs: qHTS Assay for Inhibitors of Fructose-1,6-bisphosphate Aldolase from Giardia Lamblia: Coupling assay counterscreen. coupling enzyme system counterscreen, AmpLite Red fluorescence. 0.67% of 290,000 active. AID 2472, 2010. activity change, negative = inhibition, % at 58.2 µM, hits read low; in the data active = activity change below about -30%
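First, compound is pin-transferred into glyceraldehyde-3-phosphate coupling-enzyme reagent at 57.5 uM final and held 10 min at RT. Next, substrate, coupling system and AmpLite Red are added. After 20 min RT, fluorescence (525/598 nm) is read.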
KDM4E inh: qHTS Assay for Inhibitors of Human Jumonji Domain Containing 2E (JMJD2E); JMJD2E catalytic domain, FDH-coupled NADH fluorescence (FDH is formaldehyde dehydrogenase); Potency, µM (titrated, usually from 57.1 µM), actives largely listed as inhibitors; 1.6% of 230,000 active; active = well fitted inhibition curve with a large enough effect, not every such curve was filed as active; inconclusive = small, poorly fitted or top-dose-only effect, or another doubt; inactive = no such curve, though single readings can be large or run the other way; also: nearly all actives have a fitted effect of over 50% in size
Target sequence (B2RXH2 1-337 limits assumed): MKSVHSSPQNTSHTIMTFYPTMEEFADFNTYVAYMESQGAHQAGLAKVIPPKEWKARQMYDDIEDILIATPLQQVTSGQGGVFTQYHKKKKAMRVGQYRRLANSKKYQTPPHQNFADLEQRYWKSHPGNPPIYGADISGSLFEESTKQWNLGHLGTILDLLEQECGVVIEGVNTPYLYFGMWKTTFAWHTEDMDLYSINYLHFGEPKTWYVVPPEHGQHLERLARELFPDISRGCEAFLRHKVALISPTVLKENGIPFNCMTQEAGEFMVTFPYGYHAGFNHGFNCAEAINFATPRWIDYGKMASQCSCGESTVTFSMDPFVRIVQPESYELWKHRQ
Sfp inh: qHTS Assay for Inhibitors of Bacillus subtilis Sfp phosphopantetheinyl transferase (PPTase). Biochemical Sfp PPTase activity, qHTS. Potency, µM, hits mostly inhibitors. 3.5% of 310,000 active. AID 1490, 2009;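 also: the enzyme is Sfp with the accession as filed and its product quenches rhodamine fluorescence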
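Fluorescence-quenching assay with 15 nM Sfp, 5 uM rhodamine-CoA and 12.5 uM BHQ-2-labelled ybbR peptide in pH 7.6 Hepes/MgCl2 buffer. Enzyme was pre-incubated with compound for 15 min at room temperature. Rate was taken from the 30-min fluorescence change (525/598 nm).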
Hits are given with their value; 0 = inactive; ? = inconclusive; - = not tested or not shown; [ ] = dose if it differs, or a comment. In the library only some 8.5% were active in any assay of this set; here they are far more common. Unless noted, calls follow the shape of the dose curve; as a rule, active = well fitted curve in the direction sought with a large enough effect; inconclusive = small, poorly fitted or top-dose-only effect, or another doubt; inactive = no such curve, though single readings can be large; an effect the other way counts as inactive or inconclusive.

SMILES	RGS12 GoLoco inh	NPSR antag	ALDH1A1 inh	FBPA coupling cs	KDM4E inh	Sfp inh
CCNc1ncc2ncc(=O)n(CCOC)c2n1	0	-	?	0	-	0
O=C(NNC(=O)c1ccc(Oc2ccc(C3SCCS3)cc2)o1)c1ccc(Cl)cc1	0	0	-	0	0	0
CCOC(=O)c1cnc(-c2ccc(C(F)(F)F)cn2)[nH]c1=O	0	0	0	0	?	45µM
O=C(O)CN1C(=O)C(=O)N(Cc2ccc(Cl)cc2Cl)C1=O	-	-	-	0	-	0
NNC(=O)c1cc2cc3ccccc3nc2s1	0	0	20µM	0	?	0
CCOC(=O)CSc1nnc(NCC(=O)OC)c(=O)[nH]1	0	0	0	0	0	56µM
O=[N+]([O-])c1ccc(N2CCN(S(=O)(=O)c3ccccc3)CC2)cc1NCc1cccnc1	0	0	0	0	0	0
O=C(NCc1ccc(F)cc1)C1CCCN(C(=O)Nc2ccc(F)cc2)C1 (stereo not drawn)	-	-	-	0	-	0
CSc1nc(C(=O)N2CCCC(Nc3ccc(C)c(C)c3)C2)cs1 (stereo not drawn)	-	-	-	0	-	0
O=C(NC(=S)NCCC1=CCCCC1)c1cccnc1	0	0	14µM	0	0	0
O=c1/c(=C/c2ccco2)sc2n1CN(c1ccccc1)CN=2	0	0	0	0	0	0
COC(=O)c1ccc(C(NC(=O)c2ccccc2)[C@]2(C)C[C@H]2C2CCCCC2)cc1 (stereo partly drawn)	0	-	1.3µM	0	0	0
Cc1ccc(NC(=O)c2ccco2)c(NC(=O)c2ccc(Cl)cc2)c1	-	-	-	0	-	0
O=C(OC(C(=O)Nc1ccc([N+](=O)[O-])cc1Br)c1ccccc1)c1ccccc1 (stereo not drawn)	0	0	?	0	0	0
NC(=O)C[C@@H](N)C(=O)O	0	-	0	-	-	0
CN1CCN(c2ncc3nc(-c4ccccc4)c(=O)n(-c4ccccc4)c3n2)CC1	0	-	?	0	-	0
COc1ccc(NC(=O)C(OC)c2ccccc2)cc1Cl (stereo not drawn)	0	0	13µM	0	0	0
CC(=O)Nc1cccc(OCCCNC(=O)c2ccc(C(C)(C)C)cc2)c1	0	0[7.67 µM]	-	0	0	0
O=C1CN(C(=S)Nc2ccccc2Cl)CCN1	0	0	0	0	0	45µM
CCN(CC)S(=O)(=O)c1ccc(NS(=O)(=O)c2ccc(O)c([N+](=O)[O-])c2)cc1	0	0	5.01µM	0	0	0
CCOCCCNC(=O)c1ccc(N2CCOCC2)c(NS(=O)(=O)c2ccc(OC)cc2)c1	0	0	2.5µM	0	0	0
CCn1c(=S)[nH]c2ccccc21	0	0	?	0	0	0
COc1ccc(/C=C(\NC(=O)c2ccc(C)cc2)C(=O)N2CCCCC2)cc1	-	-	-	0	-	0
CC(=O)N1C(=O)CC(C)N(C(C)=O)c2ccc([N+](=O)[O-])cc21 (stereo not drawn)	0	0	0	0	?	0
O=C(c1ccccc1)C1C(=O)c2ccccc2C1=O	0	0	0	0	0	0
SMILES	RGS12 GoLoco inh	NPSR antag	ALDH1A1 inh	FBPA coupling cs	KDM4E inh	Sfp inh
O=C(NC1CCCC1)C1CCC(CNS(=O)(=O)c2cccs2)CC1 (stereo not drawn)	0	0	22.4µM	0	0	0
O=C(c1cccs1)n1nc(-c2ccco2)nc1SCc1ccccc1	0	0	0	0	0	0
O=C(Nc1ccccc1C(=O)NCCc1ccc(O)cc1)c1ccco1	-	-	-	0	-	0
CCN(C(=O)c1coc(=O)c(Br)c1)c1ccc2c(c1)OCO2	0	0	?	-42	?	45µM
Cc1oc(-c2ccc3ccccc3c2)nc1CN(C)C(C)c1ccncn1 (stereo not drawn)	0	0	15µM	0	0	22.4µM
O=C(Nc1nc2ccc(S(=O)(=O)N3CCCC3)cc2s1)C1CCCCC1	0	0	8.91µM	0	0	0
CN(C)C(=O)OC1=C(c2ccccc2)Sc2ccccc2-n2cccc21	0	-	?	-	-	0
COc1ccccc1NC(=O)Cn1c(=O)n2nc(C)nc2c2ccccc21	0	0	20µM	0	0	0
CCOc1ccc2nc(/N=C/c3c(C)[nH]n(-c4ccccc4)c3=O)sc2c1	0	0	?	0	0	10µM
C/C(C/C(C)=C1/SC(=S)NC1=O)=C1\SC(=S)NC1=O	0	0	?	0	0	79µM
CC(=O)N1CCN(c2ccc(NCc3ccc(C)cc3)cc2)CC1	0	0	?	0	?	40µM
CC(=O)c1cccc2c(O)c(C3=Nc4ccccc4C3=O)[nH]c12	0	?	?	-48	?	40µM
Cc1ccccc1OCCOc1ccccc1C=C(C#N)C#N	0	0	3.5µM	0	?	0
COc1ccccc1/C=C/c1ccc2cccc(O)c2n1	-	-	-	0	-	0
COc1ccc(C(C(=O)NCC2CCCO2)N(C(=O)c2snc(C(N)=O)c2N)c2ccc(C)cc2)cc1OC (stereo not drawn)	-	-	-	0	-	0
Cc1noc(C)c1COC(=O)c1cc(F)c(F)cc1Cl	0	0	0	0	0	0
O=C1NCCCCC1NS(=O)(=O)c1ccc(F)c(F)c1 (stereo not drawn)	0	0[7.67 µM]	-	0	0	0
Cc1cccc(-n2ncc3c(N4CCC(C)CC4)ncnc32)c1	0	0	14.1µM	0	0	0
O=Cc1ccc(-n2cccn2)cc1	0	0	?	0	14µM	0
CCOC(=O)c1ccc(NC(=O)NC2CC3CCC(C2)N3Cc2nnnn2Cc2ccco2)cc1 (stereo not drawn)	0	0	13µM	0	0	0
O=C(NCC1CC1)c1cc([N+](=O)[O-])cc([N+](=O)[O-])c1	-	-	-	0	-	0
COc1ccc(-n2ncc(C(C)NS(=O)(=O)c3cc(F)ccc3C)c2C)cc1 (stereo not drawn)	-	-	-	-	-	0
Cc1cccc(NC(=O)CSc2nnc(-c3ccco3)c(-c3ccco3)n2)c1C	0	0	3.55µM	0	?	31.6µM
O=C(Cc1ccccc1F)NC1CCCN(Cc2ccc(Cl)cc2)C1 (stereo not drawn)	-	-	-	0	-	0
CCCCNC(=O)Cn1cnc2sc(C)c(S(=O)(=O)N3CCN(c4ccccc4OC)CC3)c2c1=O	-	-	-	0	-	0
SMILES	RGS12 GoLoco inh	NPSR antag	ALDH1A1 inh	FBPA coupling cs	KDM4E inh	Sfp inh
CC(C)c1nc2sc3c(=O)[nH]cnc3c2c2c1CCCC2	0	?	-	0	0	0
COc1cccc(-n2nnnc2SCC(=O)Nc2cccc(NC(C)=O)c2)c1	0	0	7.1µM	0	0	0
CN1CCC(NC(=S)Nc2cccc([N+](=O)[O-])c2)CC1	0	0	0	0	0	0
Clc1cccc(CN2CCCCCCC2)c1Cl	0	0	?	0	?	?
CCCCn1nnnc1SCC(=O)c1cc(Cl)ccc1OC	0	0	5µM	0	0	0
COc1ccccc1CC(=O)Nc1cccc(S(=O)(=O)N2CCOCC2)c1	-	-	-	-	-	0
Oc1c(Br)cc(Br)c2cccnc12	0	-	0	0	20µM	0
CCCCCNC(=O)c1ccc2c(=O)[nH]c3c(C(=O)NCC4CCCO4)sc(=S)n3c2c1 (stereo not drawn)	0	0	?	0	0	50µM
